Experimental data reported in PubChem BioAssay AID720650 (Broad Institute, 2013).
Values without a mark were called inactive. Calls of active or inactive are those of the source. The rule behind the calls is not given here.

Assay: C difficile toxins, biochemical counterscreen, UDPG substrate absence, confirmatory dose response (AID 720650)
Settings: series mostly up to 19.5 µM; activity change, negative = inhibition: at the top concentration

Compound	AC50	activity change, negative = inhibition
CN1c2ccc(-c3ccccc3)cc2[C@H]2[C@H](CCN2C(=O)CN2CCOCC2)[C@H]1CO	7.83 µM (active)	–
COc1cc(/C=N/NC(=O)c2c(C)nc3ccc(Cl)cn23)cc(OC)c1OC	–	-0.562%
NC(=O)CC(NC(=O)c1ccccc1)c1ccc(NCCc2ccc(F)cc2)c([N+](=O)[O-])c1 (stereo not drawn)	–	-15.4%
N/C(=N\N=C\c1ccc(O)cc1)c1nonc1N	5.49 µM (active)	–
CN(C)CC(=O)N1CC[C@@H]2[C@H]1c1cc(-c3ccccc3)ccc1N(C)[C@H]2CO	14.1 µM (active)	–
Cc1ccc(C2=NS(=O)(=O)N(C)C(C(=O)NCc3ccc4c(c3)OCO4)=C2)cc1	–	-9.33%
CCCCNS(=O)(=O)c1ccc(OCC(=O)OC)cc1	–	0.773%
COc1ccc(C(=O)Nc2cc(Cl)ccc2C(=O)O)cc1	10.4 µM (active)	–
O=C(NC(=S)NNS(=O)(=O)c1ccccc1)c1cccnc1	–	-9.81%
Nc1nc(Cl)cc(NCCc2ccc(O)cc2)n1	21.8 µM (active)	–
O=C(N[C@@H](Cc1c[nH]c2ccccc12)C(=O)O)C1CCN(S(=O)(=O)c2cccs2)CC1	–	-4.14%
O=C(NNc1ccc(-c2csnn2)cc1)c1ccccc1C(F)(F)F	0.432 µM (active)	–
Cc1ccc(C(=O)Nc2ncc([N+](=O)[O-])s2)cc1	> 39 µM	–
CCCNC(=O)Nc1ccc2c(c1)C(=O)N(C)[C@H]1CC[C@H](CC(=O)NC3CCC3)O[C@@H]1CO2	–	15.4%
C[C@H](CO)N1C[C@H](C)[C@@H](CN(C)CC2CCCCC2)Oc2ccc(NC(=O)CCN3CCOCC3)cc2C1=O	–	-0.583%
N=C(N)c1ccc(N=Nc2c(O)ccc3c2[nH]c2ccccc23)cc1	–	-3.4%
CC(Sc1nc(N)cc(=O)[nH]1)C(=O)NCC(=O)Nc1ccc(F)c(F)c1F (stereo not drawn)	–	-6.94%
CCCNC(=O)C1CC(=O)N(c2ccc(OCC)cc2)C1 (stereo not drawn)	–	-3.69%
CC(=O)Nc1cccc2cc(O)ccc12	11.1 µM (active)	–

Compound	AC50	activity change, negative = inhibition
CNC(=O)C[C@H]1CC[C@@H]2[C@@H](COc3ccc(NC(=O)c4cccc(OC)c4)cc3C(=O)N2C)O1	–	-18.7%
Cc1cccc(/C=C/c2onc(C)c2S(=O)(=O)N2CCC(C(=O)NC(C)(C)C)CC2)c1	–	-5.61%
Cc1ccc(S(=O)(=O)N2CCC(C(=O)OCC(=O)NCCc3ccccc3)CC2)cc1C	–	6.81%
CCOc1ccccc1/C=C/c1onc(C)c1S(=O)(=O)N1CCC(C(=O)N(CC)CC)CC1	–	-11.7%
Nc1ccc2c(c1)Nc1ccccc1CC2	9.36 µM (active)	–
O=c1c2ccc(Cl)cc2[nH]c(=S)n1-c1cccnc1	–	-0.508%
C[C@@H]1C=C[C@](Cc2ccccc2)(C(=O)NCC2CC2)N1C(=O)c1ccccc1	–	-3.34%
CC(=O)c1ccc(NC(=O)CNCC(c2ccccc2)N(C)C)cc1 (stereo not drawn)	–	-3.41%
CC1CCCN(C(=S)Nc2ccc(F)cc2)C1 (stereo not drawn)	–	-12.2%
Cc1cc(N/N=C/c2ccc(O)cc2O)nc(N2CCOCC2)n1	> 39 µM	–
CCCCn1c(=S)[nH]c2c(=O)n(C)c(=O)n(C)c21	14.9 µM (active)	–
CC(OC(=O)C1=COCCO1)C(=O)c1ccc(Br)cc1 (stereo not drawn)	–	7.35%
COc1ccc(C2=NS(=O)(=O)N(C)C(C(=O)NCc3ccc(F)cc3)=C2)cc1OC	–	-12.4%
Clc1ccc(-c2nc3ccc(Cl)cn3c2Cc2ccccc2)cc1	–	-11.8%
Oc1ccc(CCNc2ncnc3ccc(Cl)cc23)cc1	19.5 µM (active)	–
O=C1OCC/C1=C\c1ccc(O)cc1	9.75 µM (active)	–
O=C(CN1C(=O)NC2(CCCc3ccccc32)C1=O)NCc1cccs1 (stereo not drawn)	–	12.2%
O=C(C[C@H]1CC[C@H]2[C@@H](COC[C@@H](O)CN2Cc2ccccc2)O1)NCCc1ccccc1	–	-12.5%
O=C(c1ccc(N2CCOCC2)c([N+](=O)[O-])c1)N1CCN(c2ccccc2F)CC1	> 39 µM	–
